Assay [1] can be described thus: P-glycoprotein substrates identified in KB-3-1 adenocarcinoma cell line, qHTS therapeutic library screen (AID 1346986). Note: nearly all actives have a fitted effect of over 60% in size. A digest of the protocol:
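Counter-screen: cherry-picked hits retested in the KB pair and in HEK-293 pcDNA/MDR-19 cells ± tariquidar. Primary screen used 72 h CellTiter-Glo viability in KB-3-1 and KB-8-5-11.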

The nature of assay [2]: P-glycoprotein substrates identified in KB-8-5-11 adenocarcinoma cell line, qHTS therapeutic library screen (AID 1346987). For activity change, negative = cytotoxicity: series mostly up to about 44 µM; % is set by controls: 0 for no effect and ±100 for the full control effect. Note: nearly all actives have a fitted effect of over 65% in size. A digest of the protocol: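 KB-8-5-11: colchicine-selected sub-line of KB-3-1 over-expressing P-gp; assay medium lacked colchicine. 72 h drug exposure at 37 degree C, CellTiter-Glo.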
(Quantitative high-throughput screening tests each substance at several concentrations.)

Inconclusive results are not listed. A number with no mark means an inactive call. Activity calls are given as the source filed them. Calls come from the whole dose curve; as a rule, active = well fitted curve in the direction sought with a large enough effect; inconclusive = small, poorly fitted or top-dose-only effect, or another doubt; inactive = no such curve, though single readings can be large; an effect the other way counts as inactive or inconclusive.

In the case of `COc1ccnc(CCc2nc3ncccc3[nH]2)c1`, the Potency entry in assay [1] and in assay [2] was “inactive” throughout.

Consider `CC/C=C\[C@H](O)[C@H](O)C1=C(C)C(=O)[C@]2(O1)C(=O)N[C@@](O)(C(=O)c1ccccc1)[C@@H]2O`, for which the Potency entry in assay [1] and in assay [2] was “inactive” throughout.

Turning to `C=C(C)[C@@H]1CC[C@]2(C(=O)O)CC[C@]3(C)C(CCC4[C@]5(C)C(CC[C@]43C)C(C)(C)[C@@H](O)[C@@H]5C(=O)O)C12` (some centres undefined), the Potency result in assay [1] and in assay [2] was “inactive” each time.

With `COC(=O)c1c(CC=C(C)C)c(OC2OC(CO)C(O)C(O)C2O)c2ccccc2c1OC1OC(CO)C(O)C(O)C1O` (centres undefined), the Potency result in assay [1] and in assay [2] was “inactive” throughout.

Regarding `CC1CC(=O)C2=C(O1)OC1(C)CCC3C(C)(C)C4OC4C(=O)C3(C)C1C2` (centres undefined), the Potency entry in assay [1] and in assay [2] was “inactive” throughout.

With `C=CC(C)(O)CC/C=C(\C)C(=O)O[C@@H]1[C@@H](O)[C@H](OC(C)(C=C)CC/C=C(\C)C(=O)O[C@@H]2O[C@H](CO)[C@@H](O)[C@H](O)[C@H]2O)O[C@H](CO)[C@H]1OC(=O)/C(C)=C/CCC(C)(O)C=C` (some centres undefined), the outcome in assay [1] is “inactive [at 9.29 µM]”. For the same molecule, the activity change, negative = cytotoxicity in assay [2] was 2.84% [at 9.29 µM].

Regarding `Cc1ccc(-c2c(-c3nn(C)c4ncnc(N5CCC(N6CCCCC6)C5)c34)cnn2C)cc1` (centres undefined), the Potency entry in assay [1] and in assay [2] was “inactive” each time.

Turning to `COC(=O)[C@]1(Cc2ccc(O)c(CC=C(C)C)c2)OC(=O)C(O)=C1c1ccc(O)cc1`, the Potency result in assay [1] and in assay [2] was “inactive” throughout.

`COc1cc2c(cc1O)CC(O)(CO)C(CO)C2c1ccc(OC2OC(CO)C(O)C(O)C2O)c(OC)c1` (centres undefined): the Potency entry in assay [1] and in assay [2] was “inactive” each time.

As to `Nc1nc2c(nc(Sc3ccc(Cl)cc3)n2[C@@H]2O[C@@H]3COP(=O)(O)O[C@H]3[C@H]2O)c(=O)[nH]1`, the Potency result in assay [1] and in assay [2] was “inactive” in each case.

Regarding `C[C@H]1CC(=O)C2=C(C1)C(O)C(O)[C@@]1(O)[C@H]2C(=O)c2cccc(O)c2[C@@H]1O` (some centres undefined), the Potency result in assay [1] and in assay [2] was “inactive” in each case.

On to `Cc1cc(CO)c(O)c(C(=O)CC2CC(=O)NC(=O)C2)c1`, for which the Potency result in assay [1] and in assay [2] was “inactive” each time.

Regarding `CC(C)(O)C1CC=C(C(=O)OC[C@H]2O[C@@H](Oc3cc(C(=O)O)cc(O)c3O)[C@H](O)[C@@H](O)[C@@H]2O)CC1` (some centres undefined), the Potency result in assay [1] and in assay [2] was “inactive” throughout.

On to `CC1(C)C[C@H](O)C[C@@]2(C)[C@H]1[C@H](O)C=C1COC(=O)[C@@]12O`, for which the Potency result in assay [1] and in assay [2] was “inactive” each time.

Turning to `COc1cccc(CN(C(=O)CC(C)(C)C)C2CC(C(=O)N3CCNCC3)N(Cc3ccc4c(c3)OCO4)C2)c1` (centres undefined), the Potency entry in assay [1] and in assay [2] was “inactive” each time.

Turning to `CC1=C2CC(C)(C)CC2C(O)C2=C(C1)C(=O)OC2O` (centres undefined), the Potency entry in assay [1] and in assay [2] was “inactive” each time.

Turning to `COc1ccccc1Oc1c(NS(=O)(=O)c2ccc(C)cn2)nc(-c2ccncc2)nc1OC`, the Potency result in assay [1] and in assay [2] was “inactive” throughout.

As to `CC(=O)O[C@H]1C[C@@H](O)C(C)(C)C2C[C@@H](OC(C)=O)[C@@]3(C)C4=CCC(C(CO)CC(O)C5OC5(C)C)[C@]4(C)CCC3[C@]21C` (some centres undefined), the Potency result in assay [1] and in assay [2] was “inactive” throughout.

`C[C@@]12CC3(S(=O)(=O)O)OC(O1)[C@]1(COC(=O)c4ccccc4)[C@H]3C[C@]21O[C@@H]1O[C@H](CO)[C@@H](O)[C@H](O)[C@H]1O`: the Potency entry in assay [1] and in assay [2] was “inactive” in each case.

As for `C[C@@]1(O)[C@H](O)[C@@H](CO)O[C@H]1n1cnc2c(=O)[nH]c(N)nc21`, the Potency result in assay [1] and in assay [2] was “inactive” in each case.

Turning to `COC(=O)C(CC1(O)c2ccccc2N2C(=O)C(CC(C)C)NC21)n1cnc2ccccc2c1=O` (centres undefined), the Potency entry in assay [1] and in assay [2] was “inactive” in each case.

With `C=CC(C)(O)C1CC2C3(C)CCCC(C)(C)C3C(O)C(O)C2(C)O1` (centres undefined), the Potency result in assay [1] and in assay [2] was “inactive” in each case.

On to `CCc1nn(CCO)c(CC)c1Oc1cc(C#N)cc(C#N)c1`, for which the Potency result in assay [1] and in assay [2] was “inactive” in each case.

As for `Cc1oc(S(=O)(=O)N2CCCCC2)cc1NC(=O)Nc1ccccc1`, the Potency result in assay [1] and in assay [2] was “inactive” in each case.

Take `CCC(=O)OCC(=O)[C@@]1(OC(=O)CC)[C@@H](C)C[C@H]2[C@@H]3CCC4=CC(=O)C=C[C@]4(C)[C@@]3(F)[C@@H](O)C[C@@]21C`: the Potency result in assay [1] and in assay [2] was “inactive” each time.

As for `C=C1CC[C@H]2[C@@](C)(CCC(O)[C@@]2(C)CO)[C@@H]1/C=C/C(=C\C(=O)O)C(=O)O` (some centres undefined), the Potency entry in assay [1] and in assay [2] was “inactive” throughout.

For the molecule `CC1=CC(=O)CC(C)(C)[C@@]1(O)/C=C/C(C)O[C@@H]1O[C@H](CO)[C@@H](O)[C@H](O)[C@H]1O` (some centres undefined), the Potency result in assay [1] and in assay [2] was “inactive” throughout.

Values taken from PubChem BioAssay (NCATS).
